A selection: hits, their analogues and other compounds. The true share with any hit is near 2.9%.
CF NFkB inh: cystic fibrosis NF-kB activation inhibition; KKLEB NF-kB-GFP reporter, PAF-induced, GFP fluorescence overnight; inhibition, % at 5 µM; actives 0.86% (n = 360,000); AID 588850;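 active = at least 50% inhibition at 5 µM, scaled per plate between neutral and stimulator controls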;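 also: PAF is a Pseudomonas aeruginosa culture filtrate used as stimulus; plate controls were PAF-stimulated DMSO wells for no effect and unstimulated DMSO wells for full effect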
Peg3 prom inh: Peg3 promoter activity inhibition | HeLa PEG-Prom luciferase reporter, luminescence, overnight | inhibition, % at 20 µM | actives 1.7% (n = 360,000) | AID 588405;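 active = inhibition of at least 50% at 20 µM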
KKLEB cytotox: CF airway cell cytotoxicity counter-screen; KKLEB CF airway cells viability, ATPlite luminescence, overnight; stronger effect = lower value; cells stimulated with P. aeruginosa culture filtrate; activity change (cytotoxicity), % at 5 µM; actives 0.36% (n = 360,000);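 active = corrected activity change at or below -50% at 5 µM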
Shn3 3UTR inh: reduces Shn3 3'UTR luciferase signal in osteoblasts; actives 0.52% (n = 360,000); inhibition, % at 12.5 µM; Clone20 osteoblast Shn3 3'UTR firefly luciferase, 24 h;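 active = mean inhibition of at least 75% with every replicate also reaching 75%; inconclusive = mean inhibition at least 75% but some replicate below; inactive = mean inhibition below 75%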;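 also: 0% = median of neutral control wells and 100% = pilot-screen positive control compound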
EBV LMP1 NFkB: Epstein-Barr LMP1 NF-kappaB reporter inhibition. LMP1-induced NF-kappaB luciferase reporter cells, luminescence. inhibition, % at 12.5 µM. actives 0.69% (n = 350,000). AID 504558; in the data active = inhibition above about 41%; inconclusive = no clear call, values can overlap the other calls;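 also: 0% = neutral control wells and 100% = reference inhibitor control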
MITF TRPM1 inh: inhibitors of MITF-driven TRPM1 promoter in melanoma cells; SK-MEL-5 TRPM1 promoter luciferase, 24 h; inhibition, % at 12.5 µM; actives 0.83% (n = 330,000);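 active = mean inhibition across replicates of 60% or more, whatever share of single replicates reaches that level; inconclusive = some that reach 60%, reason not given; inactive = mean inhibition across replicates below 60%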
* = called active by the depositor.

How did Cc1ccccc1S(=O)(=O)NC(=O)C1(C)CCN1C(=O)Cc1ccccc1Cl (centres undefined) do in these assays?
CF NFkB inh: -13; Peg3 prom inh: 0; KKLEB cytotox: -2; Shn3 3UTR inh: 3

What do the screens show for `CCN(CC(=O)Nc1ccc(NC(C)=O)cc1)C(=O)/C=C/c1cn(-c2ccccc2)nc1-c1cccs1`?
CF NFkB inh: -20; Peg3 prom inh: -1; KKLEB cytotox: -1; Shn3 3UTR inh: 6; EBV LMP1 NFkB: -2; MITF TRPM1 inh: -24

What do the screens show for `CCC(=O)OCOc1ccc(/C=C2/CCC(CN(C)C)C2=O)cc1` (centres undefined)?
CF NFkB inh: -4; Peg3 prom inh: 100*; KKLEB cytotox: -2; Shn3 3UTR inh: 78; EBV LMP1 NFkB: 1; MITF TRPM1 inh: 67*

What do the screens show for `CN=c1scc(-c2ccccc2F)n1/N=C/c1ccc(O)c(O)c1O`?
CF NFkB inh: -3; Peg3 prom inh: -73; KKLEB cytotox: -34; Shn3 3UTR inh: 88*; EBV LMP1 NFkB: 39; MITF TRPM1 inh: 86*

Results for O=C(CSc1c2c(nc3ccc(Cl)cc13)CCCC2)N1CCN(C(=O)c2ccco2)CC1 ?
CF NFkB inh: 54*; Peg3 prom inh: 26; KKLEB cytotox: -12; Shn3 3UTR inh: 93*; EBV LMP1 NFkB: 3; MITF TRPM1 inh: 59

What do the screens show for `CCN(CC)S(=O)(=O)c1ccc(-c2nnc(SCC(=O)N3CCOCC3)o2)cc1`?
CF NFkB inh: 10; Peg3 prom inh: 2; KKLEB cytotox: -2; Shn3 3UTR inh: -7; EBV LMP1 NFkB: -6; MITF TRPM1 inh: -2

Results for Cc1cccc(S(=O)(=O)NC(=O)C2(C)CCN2C(=O)c2c(C)noc2C)c1 (centres undefined) ?
CF NFkB inh: 6; Peg3 prom inh: 2; KKLEB cytotox: -4; Shn3 3UTR inh: -15

How did c1ccc(-n2nnnc2Sc2ncnc3sc4c(c23)CCCC4)cc1 do in these assays?
CF NFkB inh: 82*; Peg3 prom inh: 68*; KKLEB cytotox: -52*; Shn3 3UTR inh: inconclusive; EBV LMP1 NFkB: -10; MITF TRPM1 inh: 63*

Results for CCOC(=O)c1ccc(NC(=O)COc2ccccc2CNCCc2ccccc2)cc1 ?
CF NFkB inh: 18; Peg3 prom inh: 98*; KKLEB cytotox: -18; Shn3 3UTR inh: 0; EBV LMP1 NFkB: -55; MITF TRPM1 inh: -2

How did O=C(N/C(=C/c1ccccc1Cl)C(=O)N1CCOCC1)c1ccccc1 do in these assays?
CF NFkB inh: 21; Peg3 prom inh: 0; KKLEB cytotox: -7; Shn3 3UTR inh: 79; EBV LMP1 NFkB: 67*; MITF TRPM1 inh: -3

Results for CCOC(=O)c1c(C)nsc1NC(=O)C1(C)CCN1C(=O)CC (centres undefined) ?
CF NFkB inh: 19; Peg3 prom inh: 6; KKLEB cytotox: -1; Shn3 3UTR inh: -12

Results for CC1(Cc2ccc(Cl)cc2)C(=O)Nc2ccc(-c3ccc(F)c(Cl)c3)cc21 (centres undefined) ?
CF NFkB inh: 21; Peg3 prom inh: 7; KKLEB cytotox: -10; Shn3 3UTR inh: 14

How did Cc1ccccc1NC(=O)CN1C(=O)NC2(CCc3ccccc32)C1=O (centres undefined) do in these assays?
CF NFkB inh: 20; Peg3 prom inh: 3; KKLEB cytotox: -6; Shn3 3UTR inh: -9; EBV LMP1 NFkB: 4; MITF TRPM1 inh: -10

How did O=C(Cc1cccs1)Nc1cccc(-c2nc3cc4ccccc4cc3[nH]2)c1 do in these assays?
CF NFkB inh: 81*; Peg3 prom inh: -49; KKLEB cytotox: -71*; Shn3 3UTR inh: -60; EBV LMP1 NFkB: -66; MITF TRPM1 inh: -68

Results for COc1ccc(NC(=O)N(C)C[C@H]2Oc3cc(Br)ccc3S(=O)(=O)N([C@H](C)CO)C[C@@H]2C)cc1 ?
CF NFkB inh: 20; Peg3 prom inh: 4; KKLEB cytotox: 8; Shn3 3UTR inh: -26; EBV LMP1 NFkB: 15

How did COC(=O)C1=C(C)N(Cc2ccccc2)C(=NCc2ccco2)N[C@H]1c1cccc(F)c1 do in these assays?
CF NFkB inh: -4; Peg3 prom inh: -8; KKLEB cytotox: -1; Shn3 3UTR inh: -1; EBV LMP1 NFkB: 0; MITF TRPM1 inh: -3

Results for Cc1ccc(C(=O)N/C(=C\c2ccc(-c3cccc([N+](=O)[O-])c3)o2)C(=O)NCCCN2CCOCC2)cc1 ?
CF NFkB inh: 4; Peg3 prom inh: 94*; KKLEB cytotox: -5; Shn3 3UTR inh: 4; EBV LMP1 NFkB: 7; MITF TRPM1 inh: 16

What do the screens show for `CCCCCCOc1ccc(/C(C)=N/NC2=NCCN2)cc1[N+](=O)[O-]`?
CF NFkB inh: -2; Peg3 prom inh: 111*; KKLEB cytotox: -8; Shn3 3UTR inh: -11; EBV LMP1 NFkB: -39; MITF TRPM1 inh: 34

What do the screens show for `CCOC(=O)c1cc(=O)nc(N)s1`?
CF NFkB inh: 16; Peg3 prom inh: 1; KKLEB cytotox: 8; Shn3 3UTR inh: -9; EBV LMP1 NFkB: -3

How did CCc1ccc(C2c3[nH]c4ccccc4c3CCN2C(=O)CN2CCN(CC)CC2)cc1 (centres undefined) do in these assays?
CF NFkB inh: 13; Peg3 prom inh: 84*; KKLEB cytotox: -19; Shn3 3UTR inh: -11; EBV LMP1 NFkB: -16; MITF TRPM1 inh: 43

How did Cc1ccccc1Cn1c(O)c(N=NC(=S)Nc2ccccc2F)c2ccccc21 do in these assays?
CF NFkB inh: -10; Peg3 prom inh: 22; KKLEB cytotox: 4; Shn3 3UTR inh: 25; EBV LMP1 NFkB: 44*; MITF TRPM1 inh: 13

How did COc1ccc(CN(C)c2ccc(S(=O)(=O)N3CCN(C)CC3)cc2[N+](=O)[O-])cc1OC do in these assays?
CF NFkB inh: 22; Peg3 prom inh: 15; KKLEB cytotox: -18; Shn3 3UTR inh: 88*; EBV LMP1 NFkB: 24; MITF TRPM1 inh: 13

How did CCc1nc(N)nc(N)c1-c1ccc(Cl)c([N+](=O)[O-])c1 do in these assays?
CF NFkB inh: -11; Peg3 prom inh: 22; KKLEB cytotox: 15; Shn3 3UTR inh: 47; EBV LMP1 NFkB: 32; MITF TRPM1 inh: 30

Results for CC(CC(=O)Nc1ccc2c(c1)c(=O)n(C)n2-c1ccc2ccccc2c1)C(F)(F)F (centres undefined) ?
CF NFkB inh: 24; Peg3 prom inh: -12; KKLEB cytotox: -18; Shn3 3UTR inh: 36

What do the screens show for `COc1cc(-c2cc(NC(C)=O)c3ncc(-c4cc(OC)c(OC)c(OC)c4)n3c2)cc(OC)c1OC`?
CF NFkB inh: -64; Peg3 prom inh: 52*; KKLEB cytotox: -5; Shn3 3UTR inh: 9

Results for CCCCNC(=O)C1(C)CCN1C(=O)c1ccc2sccc2c1 (centres undefined) ?
CF NFkB inh: 36; Peg3 prom inh: 12; KKLEB cytotox: -16; Shn3 3UTR inh: 0

Results for CN(CC(=O)Nc1cccc(F)c1)CC(=O)N(C)CC(=O)Nc1ccccc1Br ?
CF NFkB inh: -11; Peg3 prom inh: 18; KKLEB cytotox: -2; Shn3 3UTR inh: -21; EBV LMP1 NFkB: 73*; MITF TRPM1 inh: 10

Results for CC1(C(=O)NS(=O)(=O)c2cccs2)CCN1C(=O)CC1CC1 (centres undefined) ?
CF NFkB inh: -2; Peg3 prom inh: 1; KKLEB cytotox: -1; Shn3 3UTR inh: -9
